# High-throughput results from PubChem.
# A selection: hits, their analogues and other compounds. The true share with any hit is near 5.4%.
# VACV Venus inh – qHTS for Stage-Specific Inhibitors of Vaccinia Orthopoxvirus: Venus Reporter Primary qHTS | Vaccinia virus Venus reporter expression, fluorescence | Potency, µM (doses to about 36.5 µM), usual class: inhibitors | 0.46% of 330,000 active; calls by dose curve; tested in A549 cells; further: nearly all actives have a fitted effect of over 30% in size
# LASV entry inh – qHTS for Inhibitors of binding or entry into cells for Lassa Virus. Lassa virus pseudotype entry inhibition, cell reporter. Potency, µM (highest dose often 37.9 µM), actives largely listed as inhibitors. 1.2% of 300,000 active. AID 540256, 2011; calls by dose curve; tested in HEK293 cells; further: nearly all actives have a fitted effect of over 50% in size
# Marburg entry inh – qHTS for inhibitors of binding or entry into cells for Marburg Virus | Marburg virus pseudotyped entry inhibition, cell reporter | Potency, µM (titrated, usually from 37.8 µM), actives largely listed as inhibitors | 1.8% of 300,000 active; calls by dose curve; tested in HEK293 cells
# FMDV antiviral – High Throughput Screening for Foot and Mouth Disease Virus Antivirals. FMDV antiviral cell-based qHTS. Potency, µM (highest dose often 57.9 µM), usual class: inhibitors. 1.2% of 410,000 active. AID 1159524, 2015; calls by dose curve; tested in HEK293T cells; further: read-out not given here; nearly all actives have a fitted effect of over 45% in size
# VACV mCherry inh – qHTS for Stage-Specific Inhibitors of Vaccinia Orthopoxvirus: mCherry Reporter Primary qHTS; Vaccinia virus mCherry reporter infection, fluorescence; Potency, µM (doses to about 36.5 µM), actives largely listed as inhibitors; 0.63% of 310,000 active; calls by dose curve; tested in A549 cells; further: nearly all actives have a fitted effect of over 35% in size
# Sm TGR block – qHTS Assay for the Inhibitors of Schistosoma Mansoni Peroxiredoxins | Schistosoma mansoni thioredoxin glutathione reductase (TGR), Q962Y6 | purified TGR, DTNB reduction, TNB absorbance 405 nm | Potency, µM (doses to about 114 µM), actives largely listed as inhibitors | 3% of 360,000 active; active means well fitted inhibition curve with a large enough effect; inconclusive means small, poorly fitted or top-dose-only effect; inactive means no such curve, though single readings can be large or run the other way; further: nearly all actives have a fitted effect of over 60% in size
#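 Kinetic colorimetric format: TGR-catalysed, NADPH-driven DTNB reduction monitored via TNB absorbance. Enzyme dispensed at 20 nM; compound exposure 15 min at room temperature before reaction start.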
# Hits are given with their value; - = inactive; ? = inconclusive; . = no result shown; ! = not confirmed by another sample; [ ] = another dose, or the depositor's remark.
SMILES,VACV Venus inh,LASV entry inh,Marburg entry inh,FMDV antiviral,VACV mCherry inh,Sm TGR block
COc1ccc(C(=O)COC(=O)C(Cc2c[nH]c3ccccc23)NC(=O)c2ccc(C(C)(C)C)cc2)cc1 (centres undefined),-,1.26µM,.,-,-,-
C=CCC[C@H](Cc1ccc(F)cc1)C(=O)OC[C@@H](Cc1c[nH]c2ccccc12)NC(=O)[C@H](CC=C)CC(=O)N(CCO)Cc1ccccc1,10µM,.,.,40µM,?,.
C[C@H](N[C@@H](C)CCc1ccccc1)[C@H](O)c1ccc(O)cc1,.,.,-,.,.,.
CN1CCN(Cc2cc(COCc3ccccc3)c3cccnc3c2O)CC1,?,?,6.31µM,-,28.2µM,25.1µM
CCN(N=O)c1ccc(/C=C2\C=Cc3ccccc32)cc1,-,.,.,.,-,.
CCOc1ccccc1NC(=O)c1c(NCc2sccc2C)sc2c1CCC(C)C2 (centres undefined),-,-,.,-,-,-
COC(=O)c1ccc(COc2cccn3c(N(C)C(=O)CCC4CCCC4)c(C)nc23)cc1,-,.,.,35µM,-,.
CCn1c(SCc2cccc(C(F)(F)F)c2)nnc1-c1ccco1,.,-,-,-,.,28µM
NC(=S)N/N=C/c1ccccc1OCCSc1ccc(Cl)cc1,0.32µM,3.7µM,?,35µM,0.089µM,-
NC(=O)CCCn1c(C(=O)c2cc(Cl)c(N)c(Cl)c2)c2ccc([N+](=O)[O-])cc2[n+]1[O-],11.2µM,.,.,?,?,-
CCc1ccccc1Nc1nn2c(=O)c3ccc(C(=O)NC4CCC(C)CC4)cc3nc2s1 (centres undefined),-,-,.,-,-,-
O=C(OCn1ncc(Br)c(Br)c1=O)c1c(F)cccc1F,.,.,-,.,.,0.56µM
COc1cc2c(NC3CCN(C)CC3)nc(N3CCCCC3)nc2cc1OCCOCCN1CCCC1,10µM,.,.,.,?,.
O=C(NCC1Cc2cccc(-c3cnccn3)c2O1)c1ccc(F)c(Cl)c1 (centres undefined),-,.,.,-,-,.
COc1cc([N+](=O)[O-])ccc1N1C(=O)C2C3C=CC(C4CC34)C2C1=O (centres undefined),-,-,-,-,-,45µM
Cc1ccc(C(=O)CSc2nnc(-c3ccc4[nH]c(C)c(C)c4c3)o2)cc1C,-,-,-,.,?,-
COc1ccccc1N1CCN(S(=O)(=O)c2c(C)sc3ncn(CC(=O)N(C)c4ccc(Cl)cc4)c(=O)c23)CC1,-,?,?,-,-,-
CCCCOC(=O)c1ccc(NC(=O)CC2NCCNC2=O)cc1 (centres undefined),-,-,-,-,-,-
COc1ccc(Nc2sc(C(=O)c3ccc(Cl)cc3)c(N)c2C(=O)Nc2ccccc2OC)cc1,.,-,?,-,.,-
Cn1c(=O)c(C(=O)CCl)c(N)n(CC2CC2)c1=O,?,-,-,?,?,14.1µM
CC1OC(CC(=O)O)CC2=C1C(=O)c1c(O)cccc1C2=O (centres undefined),?,0.56µM,0.5µM,3.5µM,?,.
CCOC(=O)CN1C(=O)C(Sc2n[nH]c(-c3cccc(C)c3)n2)CCc2ccccc21 (centres undefined),-,-,?,?,?,-
COc1ccc(N(C(C)C(=O)N2CCCC2)S(C)(=O)=O)cc1 (centres undefined),.,.,.,-,.,-
COc1ccc(CCNC(=O)C(=O)NCC(c2cccs2)S(=O)(=O)c2cccs2)cc1 (centres undefined),-,?,.,?,-,28.2µM
Cc1ccc(C(=O)NNC(=O)c2ccccc2OCc2c(C)noc2C)cc1,-,-,3.55µM,-,-,-
SMILES,VACV Venus inh,LASV entry inh,Marburg entry inh,FMDV antiviral,VACV mCherry inh,Sm TGR block
COc1ccccc1N1CCN(C(=O)Cn2c(=O)nc(-c3ccccc3)c3cc(Cl)ccc32)CC1,-,-,.,-,-,-
C=C1C(=O)O[C@@H]2C[C@@H](C)[C@@H]3C=CC(=O)[C@@]3(C)[C@@H](O)[C@H]12,10µM!,.,.,8.9µM!,?,25µM
Cc1cc(C)c2c(n1)nn1c(C)c(CCC(=O)NCc3ccc(Cl)cc3)c(C)nc21,-,?,-,-,-,-
O=C(C1CCCCC1)N1CCOc2ccc(CN3CCN(Cc4ccccn4)CC3)cc2C1,-,.,.,-,-,.
CCCCCN(C(=O)CCC(=O)OCc1ccccc1Cl)c1c(N)n(CCCC)c(=O)[nH]c1=O,-,-,?,-,?,-
COc1ccc(Cl)cc1C(=O)NCC(c1ccc(N(C)C)cc1)N1CCCC1 (centres undefined),-,-,.,-,-,-
Cc1ccc(-c2nc(SCC(=O)Nc3cc(S(=O)(=O)N4CCCCC4)ccc3Cl)n[nH]2)cc1,-,?,16µM,-,-,-
CCOC(C(=O)OC[C@@H](O)CN(CC)CC)(c1ccccc1)c1ccccc1,.,.,-,.,.,.
CCCn1nc(C(=O)Nc2ccc3nc(N4CCOCC4)sc3c2)ccc1=O,-,?,?,12.6µM,?,-
CCC1CN(C(=O)N2CCC(C(=O)O)CC2)c2cc(C)ccc2O1 (centres undefined),-,-,?,-,-,-
O=C(NN=Cc1ccc(N(CCCl)CCCl)cc1)C(=O)c1c[nH]c2ccccc12,-,6.31µM,4.47µM,-,-,.
COc1ccccc1OCCn1cc(/C=N/NC(N)=S)c2ccccc21,1.3µM,.,.,?,?,-
O=C(O)CCCC(=O)Nc1ccccc1SCCS(=O)(=O)c1ccc(Cl)cc1,?,?,-,-,20µM,40µM
O=S(=O)(c1ccc(F)cc1)N1CCCC1,-,-,-,-,-,-
CCOC(=O)N1CCN(C(=O)CSCC(=O)Nc2nc(-c3cccs3)cs2)CC1,.,-,-,14µM,.,-
CCN1CCN(Cc2c(O)ccc3c2O/C(=C\C=C\c2ccccc2OC)C3=O)CC1,-,-,?,-,-,?
CC(=O)c1c(C)[nH]c(C(=O)CSc2nc3ccccc3c(=O)n2CCCN2CCOCC2)c1C,.,-,21µM,-,.,-
Cc1ccc(Cl)cc1N1CCN(C(=O)c2ccc(CS(=O)Cc3ccc(Cl)cc3)o2)CC1 (centres undefined),.,.,.,-,.,44.7µM
Cc1ccc(-n2ccn(CC(=O)c3ccc(F)cc3)c(=O)c2=O)cc1C,-,-,.,-,-,-
O=C(CC1C(=O)NCCN1Cc1ccc(F)cc1Cl)NC1CCCCCCC1 (centres undefined),-,-,?,-,-,?
CO[C@H]1[C@H](NC(=O)c2ccco2)c2ccccc2C12CCN(Cc1cnc(N(C)C)s1)CC2,-,.,.,-,-,.
COc1ccc(N(C(C)C(=O)N2CCC(Cc3ccccc3)CC2)S(C)(=O)=O)cc1 (centres undefined),-,?,?,11.2µM,-,.
CC(C)=CCCC1(C)C=Cc2c(O)c3c(c(CC=C(C)C)c2O1)OC12C(=CC4CC1C(C)(C)OC2(C/C=C(/C)C(=O)O)C4O)C3=O (centres undefined),11µM,.,.,10µM,13µM,.
COC(=O)c1c(SCC(=O)Nc2ccccc2OC)[nH]c2ccccc2c1=O,-,-,.,-,-,-
CCCCCN(C(=O)CCC(=O)OCc1ccc(Cl)cc1Cl)c1c(N)n(CCCC)c(=O)[nH]c1=O,-,?,2.5µM,-,-,-
CCc1cc(C(c2cccc(OC)c2)N2CCOCC2)c(NC(=O)c2ccccc2)s1 (centres undefined),-,-,-,-,-[1.46 µM],?
O=C(CSc1nccn1Cc1ccc(F)cc1)NCc1ccc(F)cc1,-,-,.,-,-,-
CC(=O)c1c(C)[nH]c(C(=O)CSc2nnc(-c3cccs3)n2Cc2ccccc2)c1C,.,?,?,-,.,-
CCN1C(=O)CC(N2CCN(c3ccc(C(=O)c4ccncc4)cc3)CC2)C1=O (centres undefined),.,-,-,-,.,-
